Reference: the supplement of paper PMC4466140

biological target: AgAbp1; assay: SPOT peptide array binding signal intensity (averaged, normalized) (arbitrary units (background-subtracted, floor 0; scale differs between SH3 domains)); higher = stronger binding of the SH3 domain to the peptide
Outline: (§1)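 To measure binding, SH3 domains from four yeast species were fused to GST, expressed in E. coli BL21(DE3) and purified on glutathione Sepharose. Each domain was incubated at 10 μg/ml overnight at 4°C on cellulose membranes with synthetic 15-mer peptides whose cysteines were replaced by serines. Anti-GST antibody, an HRP anti-mouse secondary and luminol were used for detection, and images were quantified with Genespotter. Reported binding signal is normalized, background-subtracted spot intensity averaged over replicates, in arbitrary units that differ between domains.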

Row | Binder | SPOT peptide array binding signal intensity
1 | SAPDIPPRSPNRNAH | ≤ 0

biological target: AgBbc1; assay: as above
Outline: as §1

Row | Binder | SPOT peptide array binding signal intensity
2 | SAPDIPPRSPNRNAH | 498

biological target: AgBem1-D1; assay: as above
Outline: as §1

Row | Binder | SPOT peptide array binding signal intensity
3 | SAPDIPPRSPNRNAH | ≤ 0

biological target: AgBzz1-D1; assay: as above
Outline: as §1

Row | Binder | SPOT peptide array binding signal intensity
4 | SAPDIPPRSPNRNAH | 34.5

biological target: AgBzz1-D2; assay: as above
Outline: as §1

Row | Binder | SPOT peptide array binding signal intensity
5 | SAPDIPPRSPNRNAH | ≤ 0

biological target: AgCyk3; assay: as above
Outline: as §1

Row | Binder | SPOT peptide array binding signal intensity
6 | SAPDIPPRSPNRNAH | ≤ 0

biological target: AgFus1; assay: as above
Outline: as §1

Row | Binder | SPOT peptide array binding signal intensity
7 | SAPDIPPRSPNRNAH | ≤ 0

biological target: AgHof1; assay: as above
Outline: as §1

Row | Binder | SPOT peptide array binding signal intensity
8 | SAPDIPPRSPNRNAH | ≤ 0

biological target: AgHse1; assay: as above
Outline: as §1

Row | Binder | SPOT peptide array binding signal intensity
9 | SAPDIPPRSPNRNAH | ≤ 0

biological target: AgLsb1; assay: as above
Outline: as §1

Row | Binder | SPOT peptide array binding signal intensity
10 | SAPDIPPRSPNRNAH | 324

biological target: AgLsb4; assay: as above
Outline: as §1

Row | Binder | SPOT peptide array binding signal intensity
11 | SAPDIPPRSPNRNAH | 328

biological target: AgMyo5; assay: as above
Outline: as §1

Row | Binder | SPOT peptide array binding signal intensity
12 | SAPDIPPRSPNRNAH | ≤ 0

biological target: AgNbp2; assay: as above
Outline: as §1

Row | Binder | SPOT peptide array binding signal intensity
13 | SAPDIPPRSPNRNAH | 3.5

biological target: AgRvs167; assay: as above
Outline: as §1

Row | Binder | SPOT peptide array binding signal intensity
14 | SAPDIPPRSPNRNAH | 36.3

biological target: AgSho1; assay: as above
Outline: as §1

Row | Binder | SPOT peptide array binding signal intensity
15 | SAPDIPPRSPNRNAH | ≤ 0

biological target: AgSla1-D1-D2; assay: as above
Outline: as §1

Row | Binder | SPOT peptide array binding signal intensity
16 | SAPDIPPRSPNRNAH | ≤ 0

biological target: AgSla1-D3; assay: as above
Outline: as §1

Row | Binder | SPOT peptide array binding signal intensity
17 | SAPDIPPRSPNRNAH | ≤ 0

biological target: CaAbp1-D1; assay: as above
Outline: as §1

Row | Binder | SPOT peptide array binding signal intensity
18 | SAPDIPPRSPNRNAH | ≤ 0

biological target: CaAbp1-D2; assay: as above
Outline: as §1

Row | Binder | SPOT peptide array binding signal intensity
19 | SAPDIPPRSPNRNAH | 4.5

biological target: CaBbc1; assay: as above
Outline: as §1

Row | Binder | SPOT peptide array binding signal intensity
20 | SAPDIPPRSPNRNAH | 575

biological target: CaBem1-D1; assay: as above
Outline: as §1

Row | Binder | SPOT peptide array binding signal intensity
21 | SAPDIPPRSPNRNAH | 1

biological target: CaBzz1-D1; assay: as above
Outline: as §1

Row | Binder | SPOT peptide array binding signal intensity
22 | SAPDIPPRSPNRNAH | 85

biological target: CaBzz1-D2; assay: as above
Outline: as §1

Row | Binder | SPOT peptide array binding signal intensity
23 | SAPDIPPRSPNRNAH | ≤ 0

biological target: CaCyk3; assay: as above
Outline: as §1

Row | Binder | SPOT peptide array binding signal intensity
24 | SAPDIPPRSPNRNAH | 3

biological target: CaFus1; assay: as above
Outline: as §1

Row | Binder | SPOT peptide array binding signal intensity
25 | SAPDIPPRSPNRNAH | ≤ 0

biological target: CaHof1; assay: as above
Outline: as §1

Row | Binder | SPOT peptide array binding signal intensity
26 | SAPDIPPRSPNRNAH | ≤ 0

biological target: CaHse1; assay: as above
Outline: as §1

Row | Binder | SPOT peptide array binding signal intensity
27 | SAPDIPPRSPNRNAH | 9.75

biological target: CaLsb1; assay: as above
Outline: as §1

Row | Binder | SPOT peptide array binding signal intensity
28 | SAPDIPPRSPNRNAH | 0.25

biological target: CaLsb4; assay: as above
Outline: as §1

Row | Binder | SPOT peptide array binding signal intensity
29 | SAPDIPPRSPNRNAH | 4890

biological target: CaMyo5; assay: as above
Outline: as §1

Row | Binder | SPOT peptide array binding signal intensity
30 | SAPDIPPRSPNRNAH | ≤ 0

biological target: CaNbp2; assay: as above
Outline: as §1

Row | Binder | SPOT peptide array binding signal intensity
31 | SAPDIPPRSPNRNAH | ≤ 0

biological target: CaRvs167; assay: as above
Outline: as §1

Row | Binder | SPOT peptide array binding signal intensity
32 | SAPDIPPRSPNRNAH | 321

biological target: CaRvs167-3; assay: as above
Outline: as §1

Row | Binder | SPOT peptide array binding signal intensity
33 | SAPDIPPRSPNRNAH | 1

biological target: CaSho1; assay: as above
Outline: as §1

Row | Binder | SPOT peptide array binding signal intensity
34 | SAPDIPPRSPNRNAH | ≤ 0

biological target: CaSla1-D1-D2; assay: as above
Outline: as §1

Row | Binder | SPOT peptide array binding signal intensity
35 | SAPDIPPRSPNRNAH | 290

biological target: CaSla1-D3; assay: as above
Outline: as §1

Row | Binder | SPOT peptide array binding signal intensity
36 | SAPDIPPRSPNRNAH | ≤ 0

biological target: ScAbp1; assay: as above
Outline: as §1

Row | Binder | SPOT peptide array binding signal intensity
37 | SAPDIPPRSPNRNAH | 4.5

biological target: ScBbc1; assay: as above
Outline: as §1

Row | Binder | SPOT peptide array binding signal intensity
38 | SAPDIPPRSPNRNAH | 35.8

biological target: ScBem1-D1; assay: as above
Outline: as §1

Row | Binder | SPOT peptide array binding signal intensity
39 | SAPDIPPRSPNRNAH | ≤ 0

biological target: ScBzz1-D1; assay: as above
Outline: as §1

Row | Binder | SPOT peptide array binding signal intensity
40 | SAPDIPPRSPNRNAH | ≤ 0

biological target: ScBzz1-D2; assay: as above
Outline: as §1

Row | Binder | SPOT peptide array binding signal intensity
41 | SAPDIPPRSPNRNAH | ≤ 0

biological target: ScCyk3; assay: as above
Outline: as §1

Row | Binder | SPOT peptide array binding signal intensity
42 | SAPDIPPRSPNRNAH | ≤ 0

biological target: ScFus1; assay: as above
Outline: as §1

Row | Binder | SPOT peptide array binding signal intensity
43 | SAPDIPPRSPNRNAH | ≤ 0

biological target: ScHof1; assay: as above
Outline: as §1

Row | Binder | SPOT peptide array binding signal intensity
44 | SAPDIPPRSPNRNAH | ≤ 0

biological target: ScHse1; assay: as above
Outline: as §1

Row | Binder | SPOT peptide array binding signal intensity
45 | SAPDIPPRSPNRNAH | 17.5

biological target: ScLsb1; assay: as above
Outline: as §1

Row | Binder | SPOT peptide array binding signal intensity
46 | SAPDIPPRSPNRNAH | 763

biological target: ScLsb2; assay: as above
Outline: as §1

Row | Binder | SPOT peptide array binding signal intensity
47 | SAPDIPPRSPNRNAH | 1090

biological target: ScLsb3; assay: as above
Outline: as §1

Row | Binder | SPOT peptide array binding signal intensity
48 | SAPDIPPRSPNRNAH | 5380

biological target: ScLsb4; assay: as above
Outline: as §1

Row | Binder | SPOT peptide array binding signal intensity
49 | SAPDIPPRSPNRNAH | 936

biological target: ScMyo3; assay: as above
Outline: as §1

Row | Binder | SPOT peptide array binding signal intensity
50 | SAPDIPPRSPNRNAH | ≤ 0

biological target: ScMyo5; assay: as above
Outline: as §1

Row | Binder | SPOT peptide array binding signal intensity
51 | SAPDIPPRSPNRNAH | ≤ 0

biological target: ScNbp2; assay: as above
Outline: as §1

Row | Binder | SPOT peptide array binding signal intensity
52 | SAPDIPPRSPNRNAH | 57

biological target: ScPex13; assay: as above
Outline: as §1

Row | Binder | SPOT peptide array binding signal intensity
53 | SAPDIPPRSPNRNAH | 130

biological target: ScRvs167; assay: as above
Outline: as §1

Row | Binder | SPOT peptide array binding signal intensity
54 | SAPDIPPRSPNRNAH | 1360

biological target: ScSho1; assay: as above
Outline: as §1

Row | Binder | SPOT peptide array binding signal intensity
55 | SAPDIPPRSPNRNAH | 13.5

biological target: ScSla1-D1-D2; assay: as above
Outline: as §1

Row | Binder | SPOT peptide array binding signal intensity
56 | SAPDIPPRSPNRNAH | 134

biological target: ScSla1-D3; assay: as above
Outline: as §1

Row | Binder | SPOT peptide array binding signal intensity
57 | SAPDIPPRSPNRNAH | ≤ 0

biological target: SpAbp1-D1; assay: as above
Outline: as §1

Row | Binder | SPOT peptide array binding signal intensity
58 | SAPDIPPRSPNRNAH | ≤ 0

biological target: SpBbc1; assay: as above
Outline: as §1

Row | Binder | SPOT peptide array binding signal intensity
59 | SAPDIPPRSPNRNAH | 3.5

biological target: SpBzz1-D1; assay: as above
Outline: as §1

Row | Binder | SPOT peptide array binding signal intensity
60 | SAPDIPPRSPNRNAH | ≤ 0

biological target: SpBzz1-D2; assay: as above
Outline: as §1

Row | Binder | SPOT peptide array binding signal intensity
61 | SAPDIPPRSPNRNAH | ≤ 0

biological target: SpCyk3; assay: as above
Outline: as §1

Row | Binder | SPOT peptide array binding signal intensity
62 | SAPDIPPRSPNRNAH | ≤ 0

biological target: SpHof1; assay: as above
Outline: as §1

Row | Binder | SPOT peptide array binding signal intensity
63 | SAPDIPPRSPNRNAH | 0.75

biological target: SpHof1-2; assay: as above
Outline: as §1

Row | Binder | SPOT peptide array binding signal intensity
64 | SAPDIPPRSPNRNAH | ≤ 0

biological target: SpHof1-3; assay: as above
Outline: as §1

Row | Binder | SPOT peptide array binding signal intensity
65 | SAPDIPPRSPNRNAH | 1

biological target: SpHse1; assay: as above
Outline: as §1

Row | Binder | SPOT peptide array binding signal intensity
66 | SAPDIPPRSPNRNAH | 12

biological target: SpLsb1; assay: as above
Outline: as §1

Row | Binder | SPOT peptide array binding signal intensity
67 | SAPDIPPRSPNRNAH | 540

biological target: SpLsb4; assay: as above
Outline: as §1

Row | Binder | SPOT peptide array binding signal intensity
68 | SAPDIPPRSPNRNAH | 6620

biological target: SpMyo1; assay: as above
Outline: as §1

Row | Binder | SPOT peptide array binding signal intensity
69 | SAPDIPPRSPNRNAH | ≤ 0

biological target: SpNbp2; assay: as above
Outline: as §1

Row | Binder | SPOT peptide array binding signal intensity
70 | SAPDIPPRSPNRNAH | 59.5

biological target: SpPex13; assay: as above
Outline: as §1

Row | Binder | SPOT peptide array binding signal intensity
71 | SAPDIPPRSPNRNAH | ≤ 0

biological target: SpRvs167; assay: as above
Outline: as §1

Row | Binder | SPOT peptide array binding signal intensity
72 | SAPDIPPRSPNRNAH | 1600

biological target: SpSla1-D1-D2; assay: as above
Outline: as §1

Row | Binder | SPOT peptide array binding signal intensity
73 | SAPDIPPRSPNRNAH | ≤ 0

biological target: SpSla1-D3; assay: as above
Outline: as §1

Row | Binder | SPOT peptide array binding signal intensity
74 | SAPDIPPRSPNRNAH | ≤ 0
